Values joined by “and” are separate entries in the source; they are usually repeats but may differ in a detail not shown here. Equal entries are not always repeated. More than one record can exist for a structure, and the calls need not agree. Active and inactive are the calls of the source. Where a call stands in place of a potency, no number is given. Unless noted, the call rests on the fitted dose curve; in most records, active means well fitted curve in the direction sought with a large enough effect in the repeat runs; inconclusive means weak or mixed curves; inactive means no such curve, though single readings can be large; an effect the other way counts as inactive or inconclusive.
Tests used:
[1] = qHTS assay to identify small molecule antagonists of the glucocorticoid receptor (GR) signaling pathway - cell viability counter screen (AID 720693); further: nearly all actives have a fitted effect of over 55% in size
[2] = qHTS assay for identifying genotoxic compounds that show differential cytotoxicity against isogenic chicken DT40 cell lines with known DNA damage response pathways - wild type cell line (AID 743012); further: nearly all actives have a fitted effect of over 60% in size
Summary of the method: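 Endpoint: CellTiter-Glo luminescence, 30 min RT. Cells: wild type DT40, 300/well. Exposure: compounds in DMSO, 40 h, 37 C/5% CO2, after ~0.5 h pre-incubation.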

[3] = qHTS assay for identifying genotoxic compounds that show differential cytotoxicity against isogenic chicken DT40 cell lines with known DNA damage response pathways - Rev3 mutant cell line (AID 743014); further: nearly all actives have a fitted effect of over 55% in size
[4] = qHTS assay for identifying genotoxic compounds that show differential cytotoxicity against isogenic chicken DT40 cell lines with known DNA damage response pathways - Rad54/Ku70 mutant cell line (AID 743015); further: nearly all actives have a fitted effect of over 60% in size
[5] = qHTS assay to identify small molecule antagonists of the androgen receptor (AR) signaling pathway - cell viability counter screen (AID 743033; further: nearly all actives have a fitted effect of over 45% in size)
[6] = qHTS assay to identify small molecule antagonists of the androgen receptor (AR) signaling pathway using the MDA cell line - cell viability counter screen (AID 743041; further: nearly all actives have a fitted effect of over 45% in size)
Summary of the method: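 In this qHTS counter assay, fluorescence intensity after CellTiter-Fluor addition indicated viability of MDA-kb2 AR-luc cells given compounds and R1881 for 16 h at 37C.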

[7] = qHTS assay to identify small molecule antagonists of the thyroid receptor (TR) signaling pathway - cell viability counter screen (AID 743064); further: nearly all actives have a fitted effect of over 50% in size
Summary of the method: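 GH3.TRE-Luc rat pituitary cells carrying a TRE-luciferase reporter were treated with compound plus 1 nM T3 (final) for 23.5 h at 37 °C. Viability was then read in the same wells by CellTiter-Fluor fluorescence after a further 30 min.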

[8] = qHTS assay to identify small molecule antagonists of the thyroid receptor (TR) signaling pathway (AID 743065); further: nearly all actives have a fitted effect of over 55% in size
Summary of the method: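 GH3.TRE-Luc rat pituitary cells carrying two TR response elements driving luciferase were plated for 4 h, given compound plus 1 nM T3 (final), and incubated 23.5 h at 37 C. ONE-Glo luminescence measured reporter inhibition; CellTiter-Fluor fluorescence tracked cytotoxicity.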

[9] = system: thyroid hormone receptor (rat, GH3 cells); assay: qHTS assay to identify small molecule agonists of the thyroid receptor (TR) signaling pathway (AID 743066; calls by dose curve)
[10] = target: Estrogen receptor (Homo sapiens) (UniProt P03372); assay: qHTS assay to identify small molecule antagonists of the estrogen receptor alpha (ER-alpha) signaling pathway (AID 743069; active means well fitted curve in the direction sought with a large enough effect in the signal ratio in the repeat runs, not every such curve was filed as active; inconclusive means weak or mixed curves, or effect the other way; inactive means no such curve, though single readings can be large or run the other way; the % refers to the signal ratio)
Sequence of Estrogen receptor (Homo sapiens) (P03372 whole entry, looked up): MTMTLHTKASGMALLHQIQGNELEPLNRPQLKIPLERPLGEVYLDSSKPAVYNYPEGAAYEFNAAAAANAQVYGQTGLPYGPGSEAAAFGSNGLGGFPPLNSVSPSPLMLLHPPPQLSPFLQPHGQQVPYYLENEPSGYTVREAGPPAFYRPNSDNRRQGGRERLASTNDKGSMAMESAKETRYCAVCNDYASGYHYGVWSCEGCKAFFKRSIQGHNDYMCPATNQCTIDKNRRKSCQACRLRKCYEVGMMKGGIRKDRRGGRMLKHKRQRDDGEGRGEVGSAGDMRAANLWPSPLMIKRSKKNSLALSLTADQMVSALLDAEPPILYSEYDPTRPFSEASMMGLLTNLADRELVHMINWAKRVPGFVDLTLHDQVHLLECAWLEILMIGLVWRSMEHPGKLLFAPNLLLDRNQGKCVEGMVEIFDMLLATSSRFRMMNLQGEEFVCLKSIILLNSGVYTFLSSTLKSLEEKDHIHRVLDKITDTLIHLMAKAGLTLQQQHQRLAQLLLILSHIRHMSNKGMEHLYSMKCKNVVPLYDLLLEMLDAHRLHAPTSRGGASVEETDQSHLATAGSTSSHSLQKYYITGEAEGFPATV
Summary of the method: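 A 17beta-estradiol challenge was applied right after compound transfer to ER-alpha-UAS-bla HEK293 cells previously kept in charcoal-stripped serum. Plates stood 18 hr at 37C and 5% CO2; fluorescence was read following 2 hr FRET substrate loading at room temperature.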

[11] = qHTS assay to identify small molecule antagonists of the estrogen receptor alpha (ER-alpha) signaling pathway - cell viability counter screen (AID 743074; calls by dose curve;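 further: HEK293 cells carrying ER-alpha-UAS-bla reporter stimulated with 17beta-estradiol; nearly all actives have a fitted effect of over 45% in size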)
[12] = target: Estrogen receptor (Homo sapiens) (UniProt P03372); assay: qHTS assay to identify small molecule agonists of the estrogen receptor alpha (ER-alpha) signaling pathway (AID 743075; calls by dose curve;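 further: HEK293 GripTite cells with ER-alpha and UAS-driven beta-lactamase reporter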)
[13] = qHTS assay to identify small molecule antagonists of the estrogen receptor alpha (ER-alpha) signaling pathway using the BG1 cell line (AID 743080; calls by dose curve;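 further: BG1 cells stimulated with 17beta-estradiol alongside compound; nearly all actives have a fitted effect of over 25% in size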); details: BG1Luc4E2 ERE-luciferase antagonist mode, luminescence; activity change, negative = inhibition: at 70.3 µM (top of the series)
Summary of the method: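 Luminescence from a 4×ERE-luciferase reporter in BG1-Luc-4E2 cells served as read-out. Cells, pre-cultured 5 days in stripped-serum phenol-red-free medium, were exposed to compound with 17beta-estradiol co-stimulation for 21.5 h at 37 C.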

[14] = qHTS assay to identify small molecule antagonists of the estrogen receptor alpha (ER-alpha) signaling pathway using the BG1 cell line - cell viability counter screen (AID 743081);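 further: compound given together with 17beta-estradiol as the ER stimulus; nearly all actives have a fitted effect of over 45% in size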
[15] = target: Aromatase (Homo sapiens) (UniProt P11511); assay: qHTS assay to identify aromatase inhibitors (AID 743083); further: nearly all actives have a fitted effect of over 55% in size
Sequence of Aromatase (Homo sapiens) (P11511 whole entry, looked up): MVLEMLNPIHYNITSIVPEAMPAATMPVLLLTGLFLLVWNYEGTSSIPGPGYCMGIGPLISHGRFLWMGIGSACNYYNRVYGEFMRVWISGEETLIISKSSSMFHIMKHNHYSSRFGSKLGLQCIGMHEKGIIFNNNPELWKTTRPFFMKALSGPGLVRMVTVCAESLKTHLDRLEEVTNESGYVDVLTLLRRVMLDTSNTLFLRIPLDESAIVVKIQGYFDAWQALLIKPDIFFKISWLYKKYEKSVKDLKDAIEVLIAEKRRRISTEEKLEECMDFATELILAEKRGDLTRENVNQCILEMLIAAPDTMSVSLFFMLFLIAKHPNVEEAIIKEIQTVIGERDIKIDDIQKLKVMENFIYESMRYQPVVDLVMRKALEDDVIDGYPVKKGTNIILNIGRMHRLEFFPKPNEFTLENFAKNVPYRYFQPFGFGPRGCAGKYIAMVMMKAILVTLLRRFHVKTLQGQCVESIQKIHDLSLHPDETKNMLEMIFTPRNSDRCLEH

[16] = qHTS assay to identify aromatase inhibitors - cell viability counter screen (AID 743084)
[17] = target: Estrogen receptor (Homo sapiens) (UniProt P03372); assay: qHTS assay to identify small molecule agonists of the estrogen receptor alpha (ER-alpha) signaling pathway using the BG1 cell line (AID 743079); further: nearly all actives have a fitted effect of over 20% in size
Potency means the concentration at half of the fitted maximal effect.

Compound | Potency [1] | Potency [2] | Potency [3] | Potency [4] | Potency [5] | Potency [6] | Potency [7] | Potency [8] | Potency [9] | Potency [10] | Potency [11] | Potency [12] | Potency [13] | Potency [14] | Potency [15] | Potency [16] | activity change, negative = inhibition [13] | Potency [17]
CC(C)C(=O)Nc1ccc([N+](=O)[O-])c(C(F)(F)F)c1 | inactive | 13.3 µM (active) and 44.5 µM (active) and 19.3 µM (active) | 29.8 µM (active) and 25 µM (active) and 30.6 µM (active) | 18.8 µM (active) and 22.3 µM (active) and 19.3 µM (active) | inactive and 25.2 µM (active) and 49 µM (active) | inactive | inactive | 62.9 µM (active) | inactive | inactive and 49 µM [inhibitor] (active) | inactive | inactive | 29.8 µM (active) and 49.9 µM (active) | inactive | inactive and 62.9 µM (active) | inactive | – | –
CCCCCCCCCCCCCCCC[N+](C)(C)Cc1ccccc1 | 21.3 µM (active) and 22.6 µM (active) and 35.3 µM (active) | 596 nM (active) and 794 nM (active) and 350 nM (active) | 750 nM (active) and 631 nM (active) and 783 nM (active) | 668 nM (active) and 891 nM (active) and 1.39 µM (active) | 16.9 µM (active) and 17.9 µM (active) and 17.7 µM (active) | 35.5 µM (active) and 27.8 µM (active) | 18.8 µM (active) and 14.1 µM (active) and 24.8 µM (active) | 11.9 µM (active) and 8.91 µM (active) and 22.1 µM (active) | inactive | – | 19 µM (active) and 25.3 µM (active) and 31.4 µM (active) | inactive | – | inactive | 26.6 µM (active) and 50.1 µM (active) and 27.8 µM (active) | 26.6 µM (active) and 49.4 µM (active) | -23.2% (active) | –
CCCCNC(=O)NS(=O)(=O)c1ccc(C)cc1 | inactive | inactive | inactive | inactive | inactive | inactive | inactive | inactive | inactive | – | inactive | – | – | inactive | inactive | inactive | – | –
NC(CO)(CO)CO | inactive | inactive | inactive | inactive | inactive | inactive | inactive | inactive | inactive and 9.69 µM (active) | inactive | inactive | inactive | inactive | inactive | inactive | inactive | – | inactive
CN(N=O)C(=O)N[C@@H]1[C@@H](O)[C@H](O)[C@@H](CO)O[C@@H]1O | inactive | inactive | inactive | inactive | inactive | inactive | inactive | inactive | inactive | inactive | inactive | inactive | inactive | inactive | inactive | inactive | – | inactive
CCN(CC)C(=O)c1cccc(C)c1 | inactive | inactive | inactive | inactive | inactive | inactive | inactive | inactive | inactive | inactive | inactive | 21.3 µM [inconclusive] (active) and inactive | inactive | inactive | inactive | inactive | – | 2.66 µM (active) and inactive
OC[C@H]1O[C@H](O[C@]2(CCl)O[C@H](CCl)[C@@H](O)[C@@H]2O)[C@H](O)[C@@H](O)[C@H]1Cl | inactive | inactive | inactive | inactive | inactive | inactive | inactive | inactive | inactive | – | inactive | – | – | inactive | inactive | inactive | – | –
CC12CCC(CC1)C(C)(C)O2 | inactive | inactive | inactive | inactive | inactive | inactive | inactive | inactive | inactive | inactive | inactive | inactive | inactive | inactive | inactive | inactive | – | inactive
CN1CCC[C@H]1c1cccnc1 | inactive | inactive | inactive | inactive | inactive | inactive | inactive | inactive | inactive | – | inactive | – | inactive | inactive | inactive | inactive | – | –
O=S1(=O)OC(c2ccc(O)cc2)(c2ccc(O)cc2)c2ccccc21 | inactive | inactive | inactive | inactive and 43.3 µM (active) | inactive | 48.6 µM (active) and 61.1 µM (active) | 27.3 µM (active) | inactive | inactive | inactive | inactive | inactive | inactive | 13.3 µM (active) and 27.3 µM (active) and 17.2 µM (active) | inactive | 27.3 µM (active) | – | 15 µM (active) and inactive
CCCCCCCC(=O)OCC(COC(=O)CCCCCCC)OC(=O)CCCCCCC | inactive | inactive | inactive | inactive | inactive | inactive | inactive | inactive | inactive | inactive | inactive | inactive | inactive | inactive | inactive | inactive | – | inactive

From PubChem BioAssay (Tox21)
